The list is not random: actives were taken first. Their share in the collection is about 6%.
Sfp inh = inhibitors of Bacillus subtilis Sfp phosphopantetheinyl transferase. Q9F4F7. Biochemical Sfp PPTase activity, qHTS. Potency, µM, for inactives: largest response in the series, negative = inhibition, most hits filed as inhibitors. 3.5% of 310,000 active;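 also: the enzyme is Sfp with the accession as filed and its product quenches rhodamine fluorescence; 0% = enzyme reaction without inhibitor and -100% = no enzyme wells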
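Buffer: 50 mM Hepes-Na pH 7.6, 10 mM MgCl2, 0.01% Nonidet P-40, 0.01% BSA. Enzyme 15 nM, pre-exposed to compound 15 min; substrates then added and fluorescence change tracked over 30 min.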
Tau fluor cs = counter-screen for tau fibril formation inhibitors; tau K18 P301L Alexa594 fluorescence, heparin fibrillization; Potency, µM (top dose mostly 57.7 µM), without a hit: at the top dose activity change, negative = decrease; 0.93% of 280,000 active; AID 1463; also: nearly all actives have a fitted effect of over 55% in size
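Human K18 P301L tau (15 uM unlabeled plus 0.24 uM Alexa 594-labeled, final) in 100 mM sodium acetate pH 7 was mixed with compound and 20 uM heparin and incubated 6 hr at 37 C.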
PLK1 PBD block = PLK1 (human) polo-box domain binding inhibition | P53350 | Plk1 PBD binding of FITC phosphopeptide, fluorescence polarization | Potency, µM, for the others: max response, negative = inhibition, hits mostly inhibitors | 2.8% of 360,000 active; also: series mostly up to about 57 µM; nearly all actives have a fitted effect of over 65% in size
Tau fibril FP = blocks human tau fibril formation measured by polarization. K18 P301L tau heparin fibrillization, Alexa594 FP, 6 h. Potency, µM (series often up to 57.7 µM), without a hit: top-dose activity, negative = inhibition, hits mostly inhibitors. 0.39% of 280,000 active; also: nearly all actives have a fitted effect of over 55% in size
Target sequence (P10636 561-689 P618L limits assumed): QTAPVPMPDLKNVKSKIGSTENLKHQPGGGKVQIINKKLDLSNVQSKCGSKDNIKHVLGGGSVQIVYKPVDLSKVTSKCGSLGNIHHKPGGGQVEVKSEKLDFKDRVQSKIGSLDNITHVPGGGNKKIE
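Human K18 P301L fragment (15 uM unlabeled plus 0.24 uM Alexa 594-labeled) in 100 mM sodium acetate pH 7 with compound, aggregation induced by 20 uM heparin for 6 hr at 37 C. ThT (30 uM) added for 1 hr, then Alexa 594 FP read.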
VDR inh = blocks the human vitamin D receptor; P11473; VDR-SRC2-3 peptide fluorescence polarization, 2 h; Potency, µM, inactives show max response, negative = inhibition, hits mostly inhibitors; 0.93% of 400,000 active; AID 504847
Target sequence (P11473 whole entry, looked up): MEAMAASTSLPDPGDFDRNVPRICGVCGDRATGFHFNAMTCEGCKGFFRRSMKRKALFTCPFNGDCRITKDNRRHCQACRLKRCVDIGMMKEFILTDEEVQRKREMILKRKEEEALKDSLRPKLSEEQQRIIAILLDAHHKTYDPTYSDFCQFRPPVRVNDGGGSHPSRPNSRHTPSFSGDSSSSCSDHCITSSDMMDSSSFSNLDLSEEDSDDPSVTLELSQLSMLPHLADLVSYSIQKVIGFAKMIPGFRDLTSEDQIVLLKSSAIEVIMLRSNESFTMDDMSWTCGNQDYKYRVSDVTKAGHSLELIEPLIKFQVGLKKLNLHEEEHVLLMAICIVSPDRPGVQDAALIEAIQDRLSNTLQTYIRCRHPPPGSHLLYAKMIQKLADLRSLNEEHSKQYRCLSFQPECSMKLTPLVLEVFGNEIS
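The screen uses fluorescence polarization to detect compounds that interfere with recruitment of the SRC2-3 coactivator peptide to VDR; plates are read after 2 h at room temperature.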
Tau ThT inhib = tau fibrillization inhibition (ThT binding). P10636. recombinant tau K18 P301L, heparin-induced fibrillization, ThT fluorescence. Potency, µM (highest dose often 57.4 µM), for the others: top-dose activity, negative = inhibition, actives largely listed as inhibitors. 2.1% of 270,000 active. AID 1460; also: nearly all actives have a fitted effect of over 55% in size
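Using a mix of unlabeled (15 uM) and Alexa 594-labeled (0.24 uM) tau K18 P301L, heparin-triggered fibrillization over 6 hr at 37 C was scored by ThT fluorescence.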
An asterisk follows results filed as active; u = inconclusive; x = not tested or not shown; ! = not confirmed by another sample; [ ] = remark or other dose. Calls follow the shape of the dose curve; as a rule, active = well fitted curve in the direction sought with a large enough effect; inconclusive = small, poorly fitted or top-dose-only effect, or another doubt; inactive = no such curve, though single readings can be large; an effect the other way counts as inactive or inconclusive. Unless noted, % is scaled to controls: 0 for no effect and ±100 for the full control effect; potency is read from the fitted curve at half-maximal effect.

SMILES	Sfp inh	Tau fluor cs	PLK1 PBD block	Tau fibril FP	VDR inh	Tau ThT inhib
NC1=NC[C@@H](Cc2ccc(O)cc2)N1CCc1cccc2ccccc12	89µM*	8%	4%	0%	3%	-6%
Cc1cccc(S(=O)(=O)NC(=O)C2(C)CCN2C(=O)Cc2ccc(-c3ccccc3)cc2)c1 (centres undefined)	x	x	-7%	x	x	x
O=C(c1sc2cc(F)ccc2c1Cl)N1CCN(c2cccc(Cl)c2)CC1	15%	-19%	2%	-5%	14%	-14%
CCN(CC)C(=S)S	45µM*	x	x	x	u	x
CCOc1ccc(CNc2nc3nc(C)c(Cc4ccccc4)c(=O)n3[nH]2)cc1	x	3%	x	-13%	18%	0%
COc1ccccc1S(=O)(=O)N[C@@H]1CC[C@@H](CCn2cc(C3CC3)nn2)O[C@@H]1CO	x	x	-1%	x	x	x
O=C(/C=C/Nc1ccc(Oc2ccccc2)cc1)c1ccco1	50µM*	u	-6%	7%	-4%	u
Cc1cccc(NC(=O)c2c(NC(=O)c3ccccc3)sc3c2CCCC3)c1	x	u	x	u	79µM*	10µM*
COc1ccc(/C=C2/SC(=O)N(CC(O)Cn3c4ccccc4c4ccccc43)C2=O)cc1 (centres undefined)	10%	5%	30µM*	u	u	4%
COc1ccccc1C(c1c(O)nc(SC)[nH]c1=O)c1c(O)nc(SC)[nH]c1=O	x	x	u	x	-9%	x
COc1ccc(-n2c(Cc3cccn3C)nnc2SCC(=O)NC2CCCCC2)cc1	-1%	-10%	3%	3%	-22%	-16%
O=C(CCNC(=O)Cn1cnc2ccccc2c1=O)NCCC1=CCCCC1	-8%	1%	27µM*	-2%	-10%	-4%
O=[N+]([O-])c1cc2c(cc1/C=N/n1c(-c3ccccc3)n[nH]c1=S)OCO2	40µM*	-19%	u	7%	-3%	u
COc1ccccc1NC(=O)CSC(N)=O	45µM*	-20%	-24%	u	22µM*	32µM*
Cc1ccc(NC(=S)N2CCN(S(C)(=O)=O)CC2)cc1Cl	17%	x	-10%	x	-12%	x
Cc1cc2nc(CCl)cc(=O)n2[nH]1	-8%	-5%	4%	-2%	23%	-1%
S=c1[nH]nc(-c2cccc(Cl)c2)n1/N=C/c1ccco1	50µM*	u	-21%	-10%	-15%	x
Cc1ccc(C2(C(F)(F)F)NC(=O)N3CCCN=C3S2)cc1 (centres undefined)	-4%	-4%	-8%	-7%	8%	-4%
COc1cccc(CN2CCN(Cc3cc(OC)c(OC)cc3OC)CC2)c1	56µM*	x	4%	x	2%	x
O=C(CSc1n[nH]c(-c2ccco2)n1)Nc1sc2c(c1C(=O)Nc1ccccc1)CCCC2	35µM*	u	-10%	-12%	10%	-1%
Cc1ccc(NC(=O)N(Cc2cn(C)c3ccccc23)C2CCCCC2)cc1C	x	-16%	x	-4%	-9%	u
COc1ccc(Cn2c(-c3ccco3)nc3oc4cc(OC)ccc4c(=O)c3c2=O)cc1	5%	-10%	-12%	1%	-7%	u
CCN(CC)CCNc1ncnc2c1[nH]c1ccc(OC)cc12	3%	-15%	x	2%	x	-13%
C[C@@]1(C(NC(=O)c2ccccc2)c2ccc(-c3ccccc3)cc2)C[C@H]1C1CCCCC1 (some centres undefined)	17%	5%	x	-1%	x	-8%
CCOC(=O)c1c(C)n(CCOc2ccccc2)c2ccc(O)cc12	71µM*	x	1%	x	-2%	x
SMILES	Sfp inh	Tau fluor cs	PLK1 PBD block	Tau fibril FP	VDR inh	Tau ThT inhib
C=CCn1c(SCC(=O)Nc2nnc(C)s2)nnc1-c1cccnc1	-9%	-8%	21µM*	2%	-3%	-7%
CN(CCC#N)C(=O)COC(=O)c1cccnc1Nc1ccccc1F	9%	1%	27µM*	-2%	-11%	0%
CCCC(=O)Nc1nc(C)c(-c2csc(Nc3cc(OC)ccc3OC)n2)s1	-19%	14µM*[quencher]	-6%	u	-11%	u
O=C(CSc1nnc(-c2ccc(F)cc2)c2ccccc12)Nc1ccccc1	13%	-26%	-4%	u	-8%	u
CCOC(=O)N1CCC(N2CCN(S(=O)(=O)c3ccc(Cl)cc3)CC2)CC1	50µM*	-1%	-7%	1%	0%	-5%
Cc1c(C(=O)O)c(C(=O)O)nc2ccc(N3CCOCC3)cc12	40µM*	-6%	x	-15%	x	-4%
Cc1ccc(-c2c3c([nH]c(=S)c2C#N)CCCC3)o1	8.9µM*	-15%	12µM*	u	u	22µM*
Cc1cccc(-n2cnc3c(c2=O)c2nc4ccccc4nc2n3Cc2ccco2)c1	3.5µM*	-21%	-15%	u	4%	u
CCC(=O)N1CCc2cc(S(=O)(=O)NCCC(=O)Nc3cccc(SC)c3)ccc21	x	-23%	x	-9%	3%	-12%
COc1ccc(CN(C)CC(=O)Nc2ccc(SC(F)F)cc2)cc1OC	4%	-16%	27µM*	-7%	-19%	-7%
N#CC1=C(N)OC2=C(C(=O)CC(c3ccccc3)C2)C1c1ccc2c(c1)OCO2 (centres undefined)	-6%	u	5%	-9%	u	-17%
O=C(c1ccc2c(=O)n(CCc3ccccc3)c(=O)[nH]c2c1)N1CCN(c2ccc(Cl)cc2)CC1	x	-28%	x	-7%	-10%	-17%
CC(C)[C@H](NC(=O)[C@@H]1CSC2c3ccccc3C(=O)N21)C(=O)NCc1ccco1 (some centres undefined)	u	x	-19%	x	-14%	x
O=C(Cc1ccccc1)NS(=O)(=O)c1ccccc1	x	x	-10%	x	x	x
COc1ccc(/C=C/N(CCc2ccc(OC)c(OC)c2)C(=O)c2ccccn2)cc1	3%	-12%[11.6 µM]	x	1%[11.6 µM]	x	-5%[11.5 µM]
COc1ccc(OC)c(NC(=O)Nc2nnc(COCCO)s2)c1	x	x	-2%	x	x	x
CCC(C)(C)n1nnnc1C(c1cc2cc(C)ccc2[nH]c1=O)N1CCCc2ccccc21 (centres undefined)	20µM*	-20%	-25%	0%	7%	u
